Reference: PubChem BioAssay (Tox21)
Values joined by “and” are separate entries in the source; they are usually repeats but may differ in a detail not shown here. Equal values may be shown once. Results filed as inconclusive are left out. Active and inactive are the calls of the source. Unless noted, calls follow the shape of the dose curve; as a rule, active = well fitted curve in the direction sought with a large enough effect in the repeat runs; inconclusive = weak or mixed curves; inactive = no such curve, though single readings can be large; an effect the other way counts as inactive or inconclusive.

What was measured:
[1] = qHTS assay to identify small molecule antagonists of the estrogen related receptor (ERR) signaling pathway from Tox21 library - cell viability counter screen (AID 1224834); also: nearly all actives have a fitted effect of over 30% in size; also: potency is read from the fitted curve at half-maximal effect
Procedure, shortened: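 Counter screen run in ERR cells (2,000 cells/well): cells pre-incubated 6 h, then treated with compounds for 17.5 h at 37 C. Fluorescence was read 30 min after CellTiter-Fluor addition.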

[2] = target: Luciferin 4-monooxygenase (Photinus pyralis) (UniProt P08659); assay: qHTS assay to identify small molecule inhibitors of firefly luciferase (AID 1224835); also: nearly all actives have a fitted effect of over 25% in size; also: potency is read from the fitted curve at half-maximal effect
Chain of Luciferin 4-monooxygenase (Photinus pyralis) (P08659 whole entry, looked up): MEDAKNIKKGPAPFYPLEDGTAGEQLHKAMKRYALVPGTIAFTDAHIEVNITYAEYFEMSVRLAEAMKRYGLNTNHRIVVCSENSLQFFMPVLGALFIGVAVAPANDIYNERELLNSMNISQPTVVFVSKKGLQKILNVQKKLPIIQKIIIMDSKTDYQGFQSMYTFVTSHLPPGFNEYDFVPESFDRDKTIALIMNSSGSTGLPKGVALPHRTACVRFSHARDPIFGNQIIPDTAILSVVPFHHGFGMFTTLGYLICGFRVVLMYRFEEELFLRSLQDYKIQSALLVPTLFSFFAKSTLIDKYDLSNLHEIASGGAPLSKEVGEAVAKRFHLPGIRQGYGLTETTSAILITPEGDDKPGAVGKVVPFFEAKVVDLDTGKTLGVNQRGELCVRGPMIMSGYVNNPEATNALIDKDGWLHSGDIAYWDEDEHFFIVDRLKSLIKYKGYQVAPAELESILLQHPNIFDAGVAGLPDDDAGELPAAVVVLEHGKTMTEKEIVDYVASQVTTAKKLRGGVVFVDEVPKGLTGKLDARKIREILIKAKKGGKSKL
Procedure, shortened: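 Quantitative HTS format; KM concentrations of both substrates. Purified P. pyralis FLuc activity quantified from luminescence images.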

[3] = qHTS assay to identify small molecule agonists of the constitutive androstane receptor (CAR) signaling pathway - cell viability counter screen (AID 1224836); also: nearly all actives have a fitted effect of over 45% in size; also: potency is read from the fitted curve at half-maximal effect
Procedure, shortened: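 23 h treatment, 37 C, 5% CO2. Cell line: HepG2 stably expressing hCAR with a CYP2B6-2.2kb construct. Co-treatment: PK11195, 0.75 uM final. Read-out: CellTiter-Fluor fluorescence intensity.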

[4] = qHTS assay to identify small molecule antagonists of the constitutive androstane receptor (CAR) signaling pathway - cell viability counter screen (AID 1224837); also: nearly all actives have a fitted effect of over 45% in size; also: potency is read from the fitted curve at half-maximal effect
Procedure, shortened: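 CITCO at 50 nM final was added alongside compounds (15 concentrations) to double-stable hCAR/CYP2B6-2.2kb HepG2 cells. Following 23 hr at 37 C, cell viability was quantified by CellTiter-Fluor fluorescence intensity.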

[5] = target: Nuclear receptor subfamily 1 group I member 3 (Homo sapiens) (UniProt Q14994); assay: qHTS assay to identify small molecule antagonists of the constitutive androstane receptor (CAR) signaling pathway (AID 1224838); also: nearly all actives have a fitted effect of over 40% in size; also: potency is read from the fitted curve at half-maximal effect
Chain of Nuclear receptor subfamily 1 group I member 3 (Homo sapiens) (Q14994 whole entry, looked up): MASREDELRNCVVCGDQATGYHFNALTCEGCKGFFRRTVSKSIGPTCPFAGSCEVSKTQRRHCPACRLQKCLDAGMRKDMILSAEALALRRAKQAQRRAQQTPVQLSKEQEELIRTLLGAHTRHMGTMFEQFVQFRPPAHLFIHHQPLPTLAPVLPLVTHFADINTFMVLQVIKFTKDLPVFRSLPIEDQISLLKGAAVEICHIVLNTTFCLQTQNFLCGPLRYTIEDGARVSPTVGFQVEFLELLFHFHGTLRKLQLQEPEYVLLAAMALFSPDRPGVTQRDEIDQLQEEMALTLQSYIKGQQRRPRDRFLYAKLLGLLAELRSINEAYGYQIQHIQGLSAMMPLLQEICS
Procedure, shortened: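 Inhibition of CITCO-driven (50 nM final) CYP2B6 reporter expression is measured in HepG2 cells stably carrying hCAR. Fifteen compound concentrations are applied for 24 h at 37 C, followed by luciferase luminescence.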

[6] = target: Nuclear receptor subfamily 1 group I member 3 (Homo sapiens) (UniProt Q14994); assay: qHTS assay to identify small molecule agonists of the constitutive androstane receptor (CAR) signaling pathway (AID 1224839); also: nearly all actives have a fitted effect of over 15% in size; also: potency is read from the fitted curve at half-maximal effect
Procedure, shortened: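 Compounds tested at 15 concentrations on HepG2 cells stably harbouring hCAR and CYP2B6-2.2kb reporter constructs, co-treated with PK11195 (0.75 uM final), 24 h at 37 C; luminescent reporter signal quantified.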

[7] = qHTS assay to identify small molecule antagonists of the estrogen related receptor signaling pathway with the pleiotropic PPARgamma coactivator (PGC) from Tox21 10K library - cell viability counter screen (AID 1224840; active = well fitted cell-killing curve with a large enough effect in the repeat runs, not every such curve was filed as active; also: nearly all actives have a fitted effect of over 40% in size; also: potency is read from the fitted curve at half-maximal effect)
Procedure, shortened: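 Readout: fluorescence intensity from CellTiter-Fluor after 30 min at 37 C/5% CO2. Preceded by 17.5 h treatment of PGC/ERR cells with DMSO-dissolved compounds, added 6 h post-seeding.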

[8] = qHTS assay to identify small molecule antagonists of the estrogen related receptor signaling pathway with the pleiotropic PPARgamma coactivator (PGC) from Tox21 10K library (AID 1224841; call rule not given here; also: actives are mostly falling curves and most rising ones were filed inactive; nearly all actives have a fitted effect of over 50% in size; also: potency is read from the fitted curve at half-maximal effect)
Procedure, shortened: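 One-Glo luminescence, measured after half an hour at room temperature, quantified reporter output of PGC/ERR cells. These had been plated at 2,000 per well, incubated 6 h, dosed with compounds in DMSO, then kept 18 h at 37 C.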

[9] = qHTS assay to identify small molecule agonists of the estrogen related receptor signaling pathway with the pleiotropic PPARgamma coactivator (PGC) from Tox21 10K library (AID 1224842); also: nearly all actives have a fitted effect of over 15% in size
Procedure, shortened: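 PGC/ERR reporter cells (NTP line) were seeded 2,000 per well, rested 6 h at 37 C/5% CO2, then pin-dosed with compounds in DMSO for 18 h at 37 C; luciferase read by One-Glo luminescence after 30 min at room temperature.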

[10] = target: Thyrotropin receptor (Homo sapiens) (UniProt P16473); assay: qHTS assay to identify small molecule agonists of the thyroid stimulating hormone receptor (TSHR) signaling pathway (AID 1224843; calls by dose curve; also: nearly all actives have a fitted effect of over 45% in size; also: potency is read from the fitted curve at half-maximal effect)
Chain of Thyrotropin receptor (Homo sapiens) (P16473 whole entry, looked up): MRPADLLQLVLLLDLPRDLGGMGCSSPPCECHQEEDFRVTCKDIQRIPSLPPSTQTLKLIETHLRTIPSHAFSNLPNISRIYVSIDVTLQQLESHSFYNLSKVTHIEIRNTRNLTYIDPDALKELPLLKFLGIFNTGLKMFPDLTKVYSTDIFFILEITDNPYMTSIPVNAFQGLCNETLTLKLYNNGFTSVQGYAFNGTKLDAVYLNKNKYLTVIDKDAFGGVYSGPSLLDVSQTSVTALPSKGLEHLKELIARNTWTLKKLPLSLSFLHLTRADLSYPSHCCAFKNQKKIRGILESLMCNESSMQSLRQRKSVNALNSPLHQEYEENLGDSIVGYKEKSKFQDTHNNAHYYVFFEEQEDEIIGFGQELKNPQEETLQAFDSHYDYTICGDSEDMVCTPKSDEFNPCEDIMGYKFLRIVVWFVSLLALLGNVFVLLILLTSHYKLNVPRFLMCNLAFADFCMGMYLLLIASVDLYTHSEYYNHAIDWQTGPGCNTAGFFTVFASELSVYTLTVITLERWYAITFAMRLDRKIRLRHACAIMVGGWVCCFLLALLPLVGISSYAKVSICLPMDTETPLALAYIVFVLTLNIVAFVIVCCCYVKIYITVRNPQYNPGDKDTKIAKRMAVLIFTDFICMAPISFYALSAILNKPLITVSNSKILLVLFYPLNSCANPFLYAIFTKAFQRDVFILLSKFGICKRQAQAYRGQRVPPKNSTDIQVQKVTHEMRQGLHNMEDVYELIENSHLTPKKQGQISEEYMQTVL
Procedure, shortened: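 Compounds are titrated over 15 concentrations, in triplicate, onto TSHR-HEK293 cells seeded at 800/well. Plates sit 30 min at room temperature before cAMP-d2 and anti-cAMP cryptate are added; signal is read after a further hour.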

Measured: Potency

CCNc1nc(NC(C)C(C)C)nc(SC)n1 (stereo not given)
inactive: [1] | [2] | [3] | [4] | [5]
active: [6] 48.6 µM

Cc1ccccc1OP(=O)(Oc1ccccc1C)Oc1ccccc1C
active: [6] 21.8 µM
inactive: all other assays above

ClCBr
inactive: all assays above

CN=C=O
inactive: all assays above

C=C(C)C(=O)[O][Sn]([CH2]CCC)([CH2]CCC)[CH2]CCC
inactive: [6] | [9]
active: [1] 1.72 µM | [2] 35.6 µM | [3] 0.77 µM | [4] 0.864 µM | [5] 0.273 µM | [7] 0.864 µM | [10] 0.486 µM

CN(C)c1ccc(N)cc1
inactive: [5]
active: [1] 23.7 µM | [2] 1.74 µM | [3] 59.6 µM | [4] 53.2 µM | [6] 9.45 µM | [7] 26.6 µM

O=[N+]([O-])C(Br)Br
active: [2] 28.3 µM
inactive: all other assays above

O=c1[nH]c(Cl)c(Cl)cc1Cl
not listed: [8]
inactive: all other assays above

CC(C)NCC(O)c1ccccc1Cl (stereo not given)
not listed: [10]
inactive: all other assays above

CC1(C)C(C=C(Cl)Cl)C1C(=O)OC(C#N)c1ccc(F)c(Oc2ccccc2)c1 (stereo not given)
not listed: [10]
inactive: all other assays above

O=[N+]([O-])c1ccccc1-c1ccccc1
inactive: all assays above

C[C@]12C/C(=C/O)C(=O)C[C@@H]1CC[C@@H]1[C@@H]2CC[C@@]2(C)[C@H]1CC[C@]2(C)O
active: [1] 55 µM | [8] 43.7 µM and 26.6 µM
inactive: all other assays above

CN/C(=N\[N+](=O)[O-])NCc1cnc(Cl)s1
not listed: [8] | [9] | [10]
inactive: all other assays above

CC[C@H](C)[C@H]1O[C@]2(C=C[C@@H]1C)C[C@@H]1C[C@@H](C/C=C(\C)[C@@H](O[C@H]3C[C@H](OC)[C@@H](O[C@H]4C[C@H](OC)[C@@H](NC)[C@H](C)O4)[C@H](C)O3)[C@@H](C)/C=C/C=C3\CO[C@@H]4[C@H](O)C(C)=C[C@@H](C(=O)O1)[C@]34O)O2
inactive: [2] | [6]
active: [1] 8.63 µM | [3] 12.2 µM | [4] 9.69 µM | [5] 13.7 µM | [7] 6.86 µM

CCCCON=O
active: [8] 49.8 µM
inactive: all other assays above

CCN1CCC2(CC1)COc1cc3c(cc12)N(C(=O)c1ccc(-c2ccc(-c4nnc(C)o4)cc2C)cc1)CC3
inactive: [2] | [6] | [9]
active: [1] 17.8 µM | [3] 44.8 µM | [4] 50.2 µM | [5] 44.8 µM | [7] 17.8 µM | [8] 7.96 µM

NC(=O)C(Cl)Cl
inactive: [1] | [2] | [3] | [4]

CNC(=O)CSP(=O)(OC)OC
not listed: [8] | [9]
inactive: all other assays above

Cc1cc2c3c(c1)C(c1ccccc1)=N[C@@H](NC(=O)c1ccncc1)C(=O)N3CC2
not listed: [7]
inactive: all other assays above

COC(=O)C(C)N(C(=O)c1ccco1)c1c(C)cccc1C (stereo not given)
active: [6] 15.3 µM
not listed: [7]
inactive: all other assays above

Nc1c(Cl)c(Cl)c(Cl)c(Cl)c1Cl
inactive: [1] | [2] | [3] | [4] | [5] | [7]

CCN(CC)C(=O)N[C@@H]1C=C2c3cccc4[nH]cc(c34)C[C@@H]2N(C)C1
not listed: [6] | [8] | [9]
inactive: all other assays above
